Values joined by “and” are separate entries in the source; they are usually repeats but may differ in a detail not shown here. Equal entries are not always repeated. Results filed as inconclusive are left out. Active and inactive are the calls of the source. Unless noted, no stated cut-off is given here; in the data, active means inhibition above about 80%; inactive means the rest.
Assays:
[1] = viability loss in pontine glioma line – cell-based, SU-DIPG-XIII, MIPE5.0, CellTiter-Glo, qHTS, dose response (AID 1347064; cut-off not given, nearly all actives have AC50 up to about 23 µM;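 on AC50: cells exposed to compound for 48 hours before the viability read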); details: CellTiter-Glo ATP luminescence
[2] = blockers of cellular phospholipid synthesis – cell-based, LOPAC library, screen 4, primary screen (AID 1347384; call rule not given here); details: animal cells, phospholipid biosynthesis inhibition screen; at 10 µM
[3] = growth inhibition, single agents and combos, CRL2098, cell-based, BGB or cisplatin IC20 combos, synergistic combos for chromothripsis tumors (AID 1671454); details: CRL2098 osteosarcoma cells, drug combinations, stronger effect = higher value;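 further: cells exposed for 96 h before readout; 0% = vehicle DMSO and 100% = killing by high DMSO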
[4] = growth inhibition, single agents and combos, HD-MB03, cell-based, BGB or cisplatin IC20 combos, synergistic combos for chromothripsis tumors (AID 1671455; in the data active means inhibition above about 83%;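 further: 0% = vehicle DMSO and 100% = high DMSO as cytotoxic control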); details: HD-MB03 medulloblastoma cells, stronger effect = higher value
[5] = growth inhibition, single agents and combos, UWB1.289, cell-based, BGB or cisplatin combos, synergistic combos for chromothripsis tumors (AID 1671456); details: UWB1.289 ovarian carcinoma cells, stronger effect = higher value;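 further: cells exposed to compound for four days; 0% = vehicle DMSO and 100% = killing by high DMSO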
[6] = growth inhibition, single agents and combos, LFS_MB_2R, cell-based, cisplatin combos, synergistic combos for chromothripsis tumors (AID 1671457); details: LFS_MB_2R medulloblastoma cells, stronger effect = higher value;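 further: cells exposed to compound for four days before readout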
[7] = UWB1.289_BRCA1 ovarian cancer growth, cell-based, BGB or cisplatin combinations (AID 1671459); details: UWB1.289 BRCA1 ovarian carcinoma, drug combinations, stronger effect = higher value
[8] = drug combination toxicity in non-malignant astrocytes – cell-based, BGB or cisplatin IC20 combos, cytotoxicity control for chromothriptic childhood tumor combination screen (AID 1671460); details: Human astrocytes, viability inhibition, drug combinations, at 0.5 µM, stronger effect = higher value;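 further: cells exposed to compounds for 96 hours before viability readout; 0% = vehicle and 100% = killing control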
[9] = liver-stage malaria parasite load reduction – cell-based, known kinase inhibitor set, luminescence, hepatoma host viability (AID 624392; call rule not given here;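 further: infected cells incubated roughly two days before readout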); details: Plasmodium liver stage in hepatoma cells, luciferase luminescence, concentration not given here; liver cell % of control: measured here: host liver cell viability; parasite % of control: stronger effect = lower value
[10] = compounds altering circadian rhythm period length – cell-based, LOPAC library, luminescence reporter (AID 2774; call rule not given here;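 further: values are relative to mean of DMSO wells on each plate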); details: circadian reporter cells, at 7 µM, actives lie on both sides
[11] = test system: Hepatitis C virus NS3 helicase; experiment: blockers of NS3h binding to ssDNA – biochemical, fluorescence polarization, LOPAC1280 library, primary screen (AID 687035; in the data active means inhibition above about 37%); details: Purified HCV NS3 helicase, Cy5-dT15 ssDNA binding fluorescence polarization; stronger effect = higher value; concentration not given here
[12] = compounds altering Cy5-DNA-NS3h complex signal – biochemical, LOPAC1280, artefact control for HCV NS3 helicase inhibitor project (AID 687037; call rule not given here); details: Cy5-DNA-NS3h complex fluorescence interference counterscreen
[13] = chitosan synthesis blockers in C. neoformans – flow cytometry, Cibacron Brilliant Red staining (AID 1347148; call rule not given here;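 further: compound exposure lasted three days at 37 degrees C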); details: Cryptococcus neoformans chitosan, stronger effect = lower value; at 10 µM unless noted
[14] = galactose survival enhancers in mitochondrial complex I cybrids – cell-based, galactose medium, ATP luminescence, primary screen (AID 1645843;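 active means z-score of at least 1.8 in each of two replicates, scored against plate mean and spread of sample wells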;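 further: positive z means more ATP and so rescue of galactose-driven cybrid death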); details: complex I mutant cybrid cells, 72 h, stronger effect = higher value
[15] = P. berghei load reduction in hepatocytes – cell-based, HepG2, luciferase luminescence, HepG2 viability, primary screen (AID 624349; in the data active means parasite load remaining mostly below about 12%, no sharp cut-off; inactive means mostly above about 10%;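 further: 100% = mean of DMSO negative control wells on the same plate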); details: P. berghei liver stage in HepG2, luciferase luminescence, concentration not given here; parasite load remaining: stronger effect = lower value; viability: measured here: HepG2 viability without parasites
[16] = biological target: NAD(+) hydrolase SARM1 (Homo sapiens) (UniProt Q6SZW1); experiment: blocking NAD cleavage by SARM1 SAM-TIR – cell lysate, NAD-Glo luminescence (AID 1508614;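 active means compound whose remaining NAD level is above about 45 nM, limit read from the data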); details: SAM-TIR HEK293T lysate NADase, at 1 µM, stronger effect = higher value
[17] = biological target: Mitogen-activated protein kinase 7 (Homo sapiens) (UniProt Q13164); experiment: Gal4-ERK5 driven luciferase induction – cell-based, HTS, primary screen (AID 1508626;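 active means luciferase signal above three times the same-plate solvent-only control wells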;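 further: luciferase driven by Gal4-ERK5 fusion binding five Gal4 sites before minimal TATA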); details: HeLa Gal4-ERK5 transactivation, 18 h, at 5 µM, stronger effect = higher value
[18] = compounds altering viability of human ES cells (AID 493140; call rule not given here;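 further: cells exposed to compounds for four days before counting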); details: human embryonic stem cell survival screen; stronger effect = higher value
[19] = measured here: combination with BGB at IC20, at 0.5 µM
[20] = measured here: combination with cisplatin at IC20, at 0.5 µM
[21] = measured here: combo with BGB at IC20, at 0.5 µM
[22] = measured here: combo with cisplatin at IC20, at 0.5 µM
[23] = measured here: inhibition with BGB combination, at 0.05 µM
[24] = measured here: inhibition with cisplatin combination, at 0.05 µM
[25] = measured here: combination with cisplatin, at 0.5 µM
[26] = measured here: combination with cisplatin, at 5 µM
[27] = BGB combination, concentration series, at 5 µM
[28] = cisplatin combination, concentration series, at 5 µM
[29] = measured here: combo with BGB IC20
[30] = measured here: combo with cisplatin IC20

Sequence of NAD(+) hydrolase SARM1 (Homo sapiens) (Q6SZW1 whole entry, looked up, the tested form may be a part): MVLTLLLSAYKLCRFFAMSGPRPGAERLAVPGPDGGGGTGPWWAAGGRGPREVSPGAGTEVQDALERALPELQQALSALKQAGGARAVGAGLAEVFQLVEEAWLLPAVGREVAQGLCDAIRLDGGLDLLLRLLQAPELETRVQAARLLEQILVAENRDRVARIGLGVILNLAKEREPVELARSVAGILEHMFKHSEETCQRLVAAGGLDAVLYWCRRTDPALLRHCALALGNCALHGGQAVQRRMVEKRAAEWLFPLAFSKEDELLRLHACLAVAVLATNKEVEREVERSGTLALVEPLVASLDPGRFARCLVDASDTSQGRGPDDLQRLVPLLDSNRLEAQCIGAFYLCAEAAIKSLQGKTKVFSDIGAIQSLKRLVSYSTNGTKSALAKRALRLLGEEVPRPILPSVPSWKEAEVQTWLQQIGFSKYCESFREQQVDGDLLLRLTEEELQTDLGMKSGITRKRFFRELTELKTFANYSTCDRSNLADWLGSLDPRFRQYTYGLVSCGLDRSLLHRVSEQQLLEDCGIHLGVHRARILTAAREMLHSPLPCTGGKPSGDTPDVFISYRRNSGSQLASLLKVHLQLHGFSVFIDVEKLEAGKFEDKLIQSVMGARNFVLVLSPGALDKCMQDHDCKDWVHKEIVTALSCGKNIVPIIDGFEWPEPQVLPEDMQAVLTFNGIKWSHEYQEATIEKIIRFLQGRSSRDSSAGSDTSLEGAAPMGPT
Sequence of Mitogen-activated protein kinase 7 (Homo sapiens) (Q13164 whole entry, looked up, the tested form may be a part): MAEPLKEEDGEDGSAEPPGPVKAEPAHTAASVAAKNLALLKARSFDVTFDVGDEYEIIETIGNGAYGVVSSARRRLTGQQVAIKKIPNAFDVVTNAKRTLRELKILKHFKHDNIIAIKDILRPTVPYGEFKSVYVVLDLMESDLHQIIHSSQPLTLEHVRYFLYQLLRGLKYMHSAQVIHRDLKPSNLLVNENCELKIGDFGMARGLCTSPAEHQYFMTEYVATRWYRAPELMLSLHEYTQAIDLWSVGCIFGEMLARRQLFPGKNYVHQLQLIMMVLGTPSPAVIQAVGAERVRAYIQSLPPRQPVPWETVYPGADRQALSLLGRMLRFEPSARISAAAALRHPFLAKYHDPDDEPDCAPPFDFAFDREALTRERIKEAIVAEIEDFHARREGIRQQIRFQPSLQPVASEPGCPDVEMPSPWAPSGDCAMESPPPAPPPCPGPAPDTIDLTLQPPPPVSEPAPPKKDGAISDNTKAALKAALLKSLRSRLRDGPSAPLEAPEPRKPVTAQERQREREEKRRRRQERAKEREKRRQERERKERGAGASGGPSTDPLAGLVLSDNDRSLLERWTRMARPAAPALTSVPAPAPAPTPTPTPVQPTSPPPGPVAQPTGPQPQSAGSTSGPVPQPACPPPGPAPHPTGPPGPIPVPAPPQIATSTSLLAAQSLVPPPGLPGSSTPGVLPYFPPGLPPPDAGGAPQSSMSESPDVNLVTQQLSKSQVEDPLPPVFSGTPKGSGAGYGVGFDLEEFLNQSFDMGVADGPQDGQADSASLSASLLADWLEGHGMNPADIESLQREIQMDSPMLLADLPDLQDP

## COc1ccc(Cc2nccc3cc(OC)c(OC)cc23)cc1OC
[1]
  outcome: inactive
[2]
  outcome: inactive

## COc1cc(OC2CCN(C)CC2)ccc1Nc1ncc2c(n1)n(C1CCCC1)c(=O)n2C
[1]
  AC50: 18.6 µM (active)

## COc1cc2ncnc(-n3nc(-c4ccccn4)nc3N)c2cc1OC
[3]; at 0.5 µM
  inhibition: -78.1% (inactive)
[3]; [19]
  inhibition: -51.1%
[3]; [20]
  inhibition: -60.2%
[4]; at 0.5 µM
  inhibition: -15.7% (inactive)
[4]; [21]
  inhibition: -13.6%
[4]; [22]
  inhibition: -21.1%
[5]; at 0.5 µM
  inhibition: -16.4% (inactive)
[5]; [23]
  inhibition: -29.1%
[5]; [24]
  inhibition: -13.1%
[6]; at 0.5 µM
  inhibition: -18.6% (inactive)
[6]; [25]
  inhibition: -13.8%
[6]; [26]
  inhibition: 1.78%
[7]; [27]
  inhibition: 15%
[7]; at 0.5 µM
  inhibition: -15.7% (inactive)
[7]; [28]
  inhibition: 9.66%
[8]
  inhibition: 6.38% (inactive)
[8]; [29]
  inhibition: 7.82%
[8]; [30]
  inhibition: -1.55%

## COCCNCCCn1c(C(=O)CF)c(-c2ccc(C)cc2)c2c(N)ncnc21
[9]
  parasite % of control: 34.2% (inactive) and 108% (inactive) and 115% (inactive)
[1]
  outcome: inactive

## O=C(O)C1(Cc2cccc(Nc3nccs3)n2)CCC(Oc2cccc(Cl)c2F)CC1 (stereo unspecified)
[1]
  outcome: inactive

## OCc1ccc(-c2nn(Cc3ccccc3)c3ccccc23)o1
[10]
  period change: -0.37 h (inactive)
[11]
  inhibition: 0% (inactive)
[12]
  fluorescence ratio (interference): 1 (inactive)
[13]
  fold fluorescence: 11.2 [at 164.3 µM] (inactive)
[2]
  outcome: inactive
[14]
  z-score: -0.46 (inactive)

## C=C1c2cccc(O)c2C(O)=C2C(=O)[C@@]3(O)C(O)=C(C(N)=O)C(=O)[C@@H](N(C)C)[C@@H]3[C@@H](O)[C@H]12
[1]
  outcome: inactive

## CCOC(=O)N[C@@H]1CC[C@@H]2[C@@H](C1)C[C@H]1C(=O)O[C@H](C)[C@H]1[C@H]2/C=C/c1ccc(-c2cccc(F)c2)cn1
[1]
  outcome: inactive

## Cc1cc(C(C)Nc2ccccc2)c2nc(N3CCOCC3)cc(=O)n2c1 (stereo unspecified)
[15]
  parasite load remaining: 33.1% (inactive)
  viability: 62.4%
[9]
  liver cell % of control: 99% and 87.4% and 105%
  parasite % of control: 84.7% (inactive) and 70.8% (inactive) and 54.4% (inactive)

## Cc1cnc(CNC(=O)c2c(=O)c3ccc(N4CCCN(C)CC4)nc3n3c2sc2ccccc23)cn1
[1]
  outcome: inactive
[3]; at 0.5 µM
  inhibition: 31.8% (inactive) and -46.4% (inactive)
[3]; [19]
  inhibition: 40.6% and -32.3%
[3]; [20]
  inhibition: 37% and -70.3%
[4]; at 0.5 µM
  inhibition: 51.2% (inactive) and 21.9% (inactive)
[4]; [21]
  inhibition: 53.1% and 31.3%
[4]; [22]
  inhibition: 36.7% and 11.5%
[5]; at 0.5 µM
  inhibition: 39.7% (inactive) and 9.86% (inactive)
[5]; [23]
  inhibition: -5.3% and -40%
[5]; [24]
  inhibition: -10.5% and -7.68%
[6]; at 0.5 µM
  inhibition: -14.9% (inactive) and -31.5% (inactive)
[6]; [25]
  inhibition: -16.1% and -30.8%
[6]; [26]
  inhibition: 108% and -28.8%
[7]; [27]
  inhibition: 117% and 38.3%
[7]; at 0.5 µM
  inhibition: 44.8% (inactive) and 2% (inactive)
[7]; [28]
  inhibition: 122% and 71.6%
[8]
  inhibition: 45.8% (inactive) and 19.7% (inactive)
[8]; [29]
  inhibition: 41.5% and 16.4%
[8]; [30]
  inhibition: 31.2% and 2.96%

## CC(C)(C)OC(=O)Nc1ccc(-c2cc(C(=O)NCCCCCCC(=O)NO)no2)cc1
[1]
  AC50: 1.86 µM (active)
[3]; at 0.5 µM
  inhibition: -72.5% (inactive) and -77.6% (inactive)
[3]; [19]
  inhibition: -95.4% and -52.6%
[3]; [20]
  inhibition: -69.5% and -63.5%
[4]; at 0.5 µM
  inhibition: 9.94% (inactive) and 21.1% (inactive)
[4]; [21]
  inhibition: 2.31% and 13%
[4]; [22]
  inhibition: 19.2% and 51.1%
[5]; at 0.5 µM
  inhibition: -1.75% (inactive) and 9.21% (inactive)
[5]; [23]
  inhibition: -25.1% and -31.2%
[5]; [24]
  inhibition: -18.4% and -19.7%
[6]; at 0.5 µM
  inhibition: -15% (inactive) and -8.72% (inactive)
[6]; [25]
  inhibition: -1.56% and 8.91%
[6]; [26]
  inhibition: 69.3% and 57.6%
[7]; [27]
  inhibition: 81.5% and 72.3%
[7]; at 0.5 µM
  inhibition: -3.45% (inactive) and 2.97% (inactive)
[7]; [28]
  inhibition: 90.6% and 89.6%
[8]
  inhibition: 10.3% (inactive) and 12.5% (inactive)
[8]; [29]
  inhibition: 8.87% and 11.7%
[8]; [30]
  inhibition: 7.42% and 16.9%

## CCC(=O)OCC(=O)[C@@]1(OC(=O)CC)[C@@H](C)C[C@H]2[C@@H]3CCC4=CC(=O)C=C[C@]4(C)[C@@]3(F)[C@@H](O)C[C@@]21C
[16]
  remaining NAD: 10 nM (inactive)
[17]
  luciferase signal: 156 AU (inactive)

## COc1ccc(COc2cc3oc(=O)c4cc(C(C)O)ccc4c3cc2OC)cc1 (stereo unspecified)
[1]
  outcome: inactive

## O=c1c2ccccc2nc2n1CCc1c-2[nH]c2ccccc12
[10]
  period change: 0.11 h (inactive)
[11]
  inhibition: 2% (inactive)
[12]
  fluorescence ratio (interference): 1 (inactive)
[2]
  outcome: inactive
[14]
  z-score: 1.2 (inactive)

## CN(C)N=Nc1nc[nH]c1C(N)=O
[18]
  survival: 12.2 (inactive)
[15]
  parasite load remaining: 83.6% (inactive) and 67% (inactive)
  viability: 97.7% and 78.1%
[1]
  outcome: inactive
